Data published in PubChem BioAssay (NCI).
Values joined by “and” are separate entries in the source; they are usually repeats but may differ in a detail not shown here. Identical values can stand only once. This is part of a sample that, as a whole, favours compounds with a hit. Of some 83,000 tested, about 20% had one in any assay.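 Percent growth is the endpoint: 0 to 100 indicates growth inhibition (40 means 60% inhibition), 0 means no net growth, and negative values indicate cell death.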

How the values were obtained:
Experiment in all cases: NCI-60 one-dose screen, 48 h (100 = growth as untreated, 0 = no growth, -100 = all killed)
Conditions in all cases: 10 µM unless noted; active = growth percent below 10; inactive = the rest
[1] = tested on: DU-145 prostate
[2] = tested on: K-562 leukemia
[3] = tested on: MALME-3M melanoma
[4] = tested on: MDA-MB-231 breast
[5] = tested on: RXF 393 renal
[6] = tested on: SF-268 CNS
[7] = tested on: SF-295 CNS
[8] = tested on: SF-539 CNS
[9] = tested on: UACC-257 melanoma
[10] = tested on: M14 melanoma

Measured: growth

Cc1nc2c(=O)[nH]c(=S)[nH]c2[nH]c1=O
inactive: [1] 112% and 119% | [2] 102% | [3] 108% | [4] 112% and 102% | [5] 111% and 125% | [6] 109% and 104% | [7] 111% and 94.6% | [8] 104% and 99.1% | [9] 110% and 97.8%

COc1ccc(CCNC(=S)NN)cc1OC
inactive: [1] 106% | [2] 101% | [3] 124% | [4] 114% | [5] 200% | [6] 96% | [7] 103% | [8] 95% | [9] 108%

O=COCCCc1ccccc1
inactive: [1] 112% | [2] 104% | [3] 106% | [4] 100% | [5] 108% | [6] 103% | [7] 106% | [8] 102% | [9] 86.5% | [10] 105%

CC(C)(C)OC(=O)CC1(O)CCCCC1
inactive: [1] 112% | [2] 114% | [3] 117% | [4] 95.8% | [5] 108% | [6] 104% | [7] 100% | [8] 108% | [9] 109%

O=C(O)C(Cc1ccc(OS(=O)(=O)Cc2ccccc2)cc1)NS(=O)(=O)Cc1ccccc1 (stereo unspecified)
inactive: [1] 101% and 108% | [2] 105% and 101% | [3] 95.8% and 136% | [4] 102% | [5] 118% and 126% | [6] 105% and 98% | [7] 106% and 102% | [8] 97.7% and 101% | [9] 100% and 101%

Clc1ccc2sc(-c3ccccc3)nc2c1
inactive: [1] 113% | [2] 92.9% | [3] 104% | [4] 80.3% | [5] 103% | [6] 96% | [7] 100% | [8] 95.5% | [9] 65.6% | [10] 102%

O=P(O)(O)OC1C(OP(=O)(O)O)C(OP(=O)(O)O)C(OP(=O)(O)O)C(OP(=O)(O)O)C1OP(=O)(O)O.[Cu+2] (stereo unspecified)
inactive: [1] 104% | [2] 94.7% | [3] 93.4% | [4] 80.7% | [5] 125% | [6] 125% | [7] 91% | [8] 72% | [9] 80.2% | [10] 102%

O=[N+]([O-])c1cccc2ccc(N/N=C/c3ccccc3O)nc12
inactive: [1] 88.7% and 107% | [2] 19.9% and 49.1% | [3] 96.2% and 100% | [4] 72.6% and 84.5% | [5] 84.6% | [6] 106% and 99.2% | [7] 104% and 102% | [8] 90.9% and 101% | [9] 92.1% and 85.4% | [10] 88.9% and 107%

COC(=O)c1nc(N)nc(C(=O)OC)c1C(=O)c1ccc(F)cc1
inactive: [1] 111% | [2] 109% | [3] 104% | [4] 103% | [5] 104% | [6] 103% | [7] 101% | [8] 103% | [9] 110% | [10] 108%

O=C(/C=C/C=C/c1ccc2c(c1)OCO2)N1CCCCC1
inactive: [1] 119% and 110% | [2] 90.5% and 70.7% | [3] 108% and 214% | [4] 98.6% and 98% | [5] 105% and 110% | [6] 114% and 99.2% | [7] 85.4% and 107% | [8] 109% and 101% | [9] 114% and 106% | [10] 109% and 99.5%

S=c1ccc2ccccc2[nH]1
inactive: [1] 115% and 111% | [2] 90.7% and 103% | [3] 85.9% and 98.5% | [4] 93.9% and 100% | [5] 106% and 105% | [6] 107% and 99.7% | [7] 104% and 109% | [8] 97.9% and 102% | [9] 101% and 92.3% | [10] 99.6% and 107%
